The record followed here is PubChem BioAssay (Tox21).

Assay [1] can be described thus: qHTS assay for small molecule agonists of the p53 signaling pathway (AID 651631; calls by dose curve; further: nearly all actives have a fitted effect of over 15% in size; further: potency means the concentration at half of the fitted maximal effect). The essentials:
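HCT-116 p53RE-bla reporter line, 16 h compound treatment at 37 °C, then fluorescence after 2 h with B/G FRET substrate.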

Assay [2] is described as follows: qHTS assay for small molecules that induce genotoxicity in human embryonic kidney cells expressing luciferase-tagged ATAD5 (AID 651632). Further: nearly all actives have a fitted effect of over 15% in size. The gist of the method: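 A rise in luciferase signal from ATAD5-tagged HEK293T cells marks genetic stress. Cells were exposed to compounds for 16 hr at 37C, 5% CO2, then luciferase was quantified after a 30 min room-temperature incubation with Amplite.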
For orientation: In qHTS, concentration-response curves come from the screen itself.

A short description of assay [3]: qHTS assay for small molecule agonists of the p53 signaling pathway - cell viability (AID 651633; calls by dose curve; further: nearly all actives have a fitted effect of over 30% in size; further: potency means the concentration at half of the fitted maximal effect). The gist of the method:
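Viability counter-read: CellTiter-Glo luminescence (30 min, room temperature) in the same p53RE-bla plates. These plates had been exposed to compounds for 16 h at 37 C.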

Assay [4] in a line: qHTS assay for small molecules that induce genotoxicity in human embryonic kidney cells expressing luciferase-tagged ATAD5 - cell viability (AID 651634; calls by dose curve; further: nearly all actives have a fitted effect of over 25% in size; further: potency means the concentration at half of the fitted maximal effect). The gist of the method:
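Cytotoxicity counter-readout: after 15.5 hr compound treatment at 37C, live-cell protease activity in ATAD5-luciferase HEK293T cells measured by CellTiter-Fluor fluorescence, 30 min development at 37C.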

Assay [5] can be described thus: qHTS assay for small molecule disruptors of the mitochondrial membrane potential - cell viability (AID 720634; calls by dose curve;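 further: human HepG2 liver cancer cells; nearly all actives have a fitted effect of over 20% in size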). The essentials: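 Cytotoxicity was quantified from ATP content by CellTiter-Glo luminescence in the same wells as the MMP dye read-out. HepG2 (2,000 cells/well) were plated overnight and exposed to compounds for 1 hr at 37 C.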
Assay [6] in a line: qHTS assay to test for compound auto fluorescence at 590 nm (red) in HepG2 cells (AID 720674). Further: potency means the concentration at half of the fitted maximal effect. The gist of the method:
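We screened compounds on adherent HepG2 cells, incubating them for an hour at 37 C in 5% CO2 before reading emission at 590 nm under 540 nm excitation; values reflect equivalence to Rose Bengal sodium fluorescence.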

Assay [7] in a line: qHTS assay to test for compound auto fluorescence at 535 nm (green) in HepG2 cells (AID 720675). Further: potency means the concentration at half of the fitted maximal effect.
Assay [8] can be described thus: qHTS assay to test for compound auto fluorescence at 460 nm (blue) in HEK293 cells (AID 720678). The gist of the method:
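Auto fluorescence in the blue band was quantified as triamterene equivalency. HEK293 cells were seeded at 2,000/well, dosed after a 4-5 hr attachment, and kept overnight at 37C before the 405/460 nm reading.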

A short description of assay [9]: qHTS assay to test for compound auto fluorescence at 590 nm (red) in HEK293 cells (AID 720679). The gist of the method: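 Autofluorescence equivalency to Rose Bengal sodium, 540/590nm, in HEK293 cells exposed overnight to 23 nL compound per well.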
The nature of assay [10]: qHTS assay to test for compound auto fluorescence at 535 nm (green) in HEK293 cells (AID 720680). Further: potency means the concentration at half of the fitted maximal effect.
Assay [11] in a line: qHTS assay to test for compound auto fluorescence at 460 nm (blue) in HEK293 cell free culture (AID 720681). The gist of the method:
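Blue fluorescence (Ex 405/Em 460 nm, triamterene-equivalent) was read immediately after pin transfer of compound or DMSO into medium (DMEM, 10% FBS) without cells.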

A short description of assay [12]: qHTS assay to test for compound auto fluorescence at 535 nm (green) in HEK293 cell free culture (AID 720682). Further: potency means the concentration at half of the fitted maximal effect. The essentials: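 Steps: dispense DMEM/10% FBS into empty wells; pin in compound or DMSO; measure fluorescence at 485/535 nm. Values are fluorescein equivalents.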
The nature of assay [13]: qHTS assay to test for compound auto fluorescence at 590 nm (red) in HEK293 cell free culture (AID 720683). Further: potency means the concentration at half of the fitted maximal effect. The gist of the method:
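Red-channel autofluorescence of compounds in culture medium (DMEM, 10% FBS), no cells, measured at 540/590 nm. Rose Bengal sodium is the reference fluorophore for equivalence.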

Assay [14] can be described thus: qHTS assay to test for compound auto fluorescence at 590 nm (red) in HepG2 cell free culture (AID 720684). Further: potency means the concentration at half of the fitted maximal effect. The essentials:
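Cell-free; medium MEM + 10% FBS; compound or DMSO added by pintool; read Ex 540/Em 590 nm; Rose Bengal sodium as red reference fluorophore.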

A short description of assay [15]: qHTS assay to test for compound auto fluorescence at 460 nm (blue) in HepG2 cell free culture (AID 720685). The essentials: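 Cell-free plates of MEM plus 10% FBS received 23 nL compound or DMSO vehicle; blue-channel (405/460 nm) intensity scored against triamterene as reference fluorophore.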
Assay [16] is described as follows: qHTS assay to test for compound auto fluorescence at 535 nm (green) in HepG2 cell free culture (AID 720686). Further: potency means the concentration at half of the fitted maximal effect.
A short description of assay [17]: qHTS assay to test for compound auto fluorescence at 460 nm (blue) in HepG2 cells (AID 720687). The gist of the method: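 Blue-channel autofluorescence (Ex/Em 405/460 nm, triamterene-equivalent) was measured after 1 hr compound exposure at 37 C, 5% CO2. Cells were HepG2, plated overnight at 37 C in MEM plus 10% FBS.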
A short description of assay [18]: qHTS assay for small molecule disruptors of the mitochondrial membrane potential (AID 720635). The gist of the method:
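Mitochondrial membrane potential tracked with Mito-MPS dye, red aggregates (ex 540/em 590 nm) against green monomers (ex 490/em 535 nm). Compound treatment 1 hr at 37C, dye 30 min in HepG2.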

In assay [19] the target is Glucocorticoid receptor (Homo sapiens) (UniProt P04150). Kind of assay: qHTS assay to identify small molecule agonists of the glucocorticoid receptor (GR) signaling pathway (AID 720691; active means well fitted activation curve with a large enough effect in the signal ratio in the repeat runs, not every such curve was filed as active; the % refers to the signal ratio). To be noted: GR-bla HeLa, beta-lactamase reporter ratio, 18 h; activation: at 62.4 µM (top of the series). The gist of the method:
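Agonist-mode qHTS in HeLa cells stably expressing a glucocorticoid-response-element beta-lactamase reporter. Fluorescence intensity read with FRET substrate (2 h, room temperature) after 18 h compound treatment at 37 C.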

Assay [20] shares this target. In words: qHTS assay to identify small molecule antagonists of the glucocorticoid receptor (GR) signaling pathway (AID 720692; active means well fitted inhibition curve with a large enough effect in the signal ratio in the repeat runs, not every such curve was filed as active; the % refers to the signal ratio; further: potency means the concentration at half of the fitted maximal effect). The gist of the method:
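Inhibition of dexamethasone-driven (5 nM final) beta-lactamase expression was measured in GRE-reporter HeLa cells over 18 h at 37C. Fluorescence was read after 2 h with the B/G FRET substrate at room temperature.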

Values joined by “and” are separate entries in the source; they are usually repeats but may differ in a detail not shown here. Equal entries are not always repeated. Records with an inconclusive call do not appear. Active and inactive are the calls of the source. Unless noted, the call rests on the fitted dose curve; in most records, active means well fitted curve in the direction sought with a large enough effect in the repeat runs; inconclusive means weak or mixed curves; inactive means no such curve, though single readings can be large; an effect the other way counts as inactive or inconclusive.
Tags describe the fitted curve by direction and shape or compound fluorescence and quenching.

Chain of Glucocorticoid receptor (Homo sapiens) (P04150 whole entry, looked up): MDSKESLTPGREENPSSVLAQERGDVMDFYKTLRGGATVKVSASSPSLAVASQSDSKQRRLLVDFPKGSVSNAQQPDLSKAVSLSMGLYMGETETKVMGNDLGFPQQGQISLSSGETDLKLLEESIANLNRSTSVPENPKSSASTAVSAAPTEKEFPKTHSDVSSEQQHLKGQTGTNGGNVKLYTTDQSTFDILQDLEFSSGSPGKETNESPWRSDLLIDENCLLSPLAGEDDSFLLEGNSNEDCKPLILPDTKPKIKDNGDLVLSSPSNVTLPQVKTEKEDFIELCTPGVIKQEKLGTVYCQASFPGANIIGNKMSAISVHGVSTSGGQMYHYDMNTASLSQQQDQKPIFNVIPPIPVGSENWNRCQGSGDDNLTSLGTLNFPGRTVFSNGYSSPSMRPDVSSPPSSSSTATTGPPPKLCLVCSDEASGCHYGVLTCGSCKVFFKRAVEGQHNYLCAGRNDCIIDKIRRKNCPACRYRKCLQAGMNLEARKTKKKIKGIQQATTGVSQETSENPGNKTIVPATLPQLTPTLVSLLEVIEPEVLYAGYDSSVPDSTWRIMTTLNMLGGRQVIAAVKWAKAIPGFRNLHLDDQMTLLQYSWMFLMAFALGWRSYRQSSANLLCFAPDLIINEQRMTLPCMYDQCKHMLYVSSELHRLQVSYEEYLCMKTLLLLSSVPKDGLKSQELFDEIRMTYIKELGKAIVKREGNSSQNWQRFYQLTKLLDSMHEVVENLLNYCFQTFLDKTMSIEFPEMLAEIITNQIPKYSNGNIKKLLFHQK

Consider `Cn1cnc2ncnc(N)c21`, for which the Potency result in assay [1], in [2], in assay [3], in [4], in assay [5] and in assay [6] was “inactive” in each case. Besides, the Potency entry in assay [7], in assay [8], in [9], in assay [10], in assay [11] and in assay [12] was “inactive” each time. Moreover, the Potency entry in assay [13], in assay [14], in assay [15], in [16] and in assay [17] was “inactive” each time.
As for `[O]=[Zr]`, the Potency result in assay [1], in assay [2], in assay [3], in assay [4], in assay [5] and in assay [18] was “inactive” in each case. Further, the Potency result in [6], in assay [7], in assay [8], in assay [9], in assay [10] and in [11] was “inactive” throughout. Also, the Potency entry in assay [12], in [13], in assay [14], in [15], in assay [16] and in [17] was “inactive” each time.
Consider `CCN=c1cc2oc3cc(NCC)c(C)cc3c(-c3ccccc3C(=O)OCC)c-2cc1C`, for which the Potency was 48.4 µM (active) in [1]; 60.9 µM (active) and 15.4 µM (active) in [3]; 9.65 µM (active) and 6.86 µM (active) in assay [4]; 3.55 µM (active) and 3.98 µM (active) in assay [6]; 39.8 µM (active) and 35.5 µM (active) in [7]; 39.8 µM [fluorescent] (active) in [10]. The Potency was 39.8 µM [fluorescent] (active) in assay [12]; 3.16 µM [fluorescent] (active) and 4.47 µM [fluorescent] (active) in [13]; 2.82 µM [fluorescent] (active) and 3.55 µM [fluorescent] (active) in [14]; 39.8 µM [fluorescent] (active) in assay [16]. Further, the Potency result in assay [2], in assay [5], in [8], in [11], in assay [15] and in assay [17] was “inactive” in each case.
Take `CC(=O)Oc1ccc(C2(c3ccc(OC(C)=O)cc3)C(=O)Nc3ccccc32)cc1`: the Potency in assay [1] is 211 nM (active) and 237 nM (active); in [3], 150 nM (active) and 266 nM (active); in [20] it was 16.9 µM (active) and 26.8 µM (active). For the same compound, the Potency result in assay [2], in assay [4], in [6], in assay [7], in [8] and in assay [9] was “inactive” each time. Also, the Potency result in [10], in [11], in [12], in assay [13], in assay [14] and in assay [15] was “inactive” in each case. Further, the Potency result in [16], in [17] and in assay [19] was “inactive” throughout.
Regarding `Cc1cn[nH]c1`, the Potency result in [1], in assay [2], in [3], in assay [4], in assay [5] and in assay [18] was “inactive” throughout. Further, the Potency entry in assay [7], in [8], in assay [9], in assay [10], in assay [11] and in assay [12] was “inactive” throughout. The Potency entry in assay [13], in [14], in assay [15], in [16], in [17] and in assay [19] was “inactive” throughout. In addition, in [20], the Potency entry is “inactive”.
Consider `Oc1c(Br)cc(Br)c2cccnc12`, for which the Potency is 5.96 µM (active) in assay [1] and 6.68 µM (active) in assay [3]. Also, the Potency entry in [2], in [4], in [5], in assay [7], in assay [9] and in assay [10] was “inactive” in each case. Moreover, the Potency result in assay [11], in assay [12], in [13], in [14], in assay [15] and in assay [16] was “inactive” in each case. Also, the Potency result in assay [17] was “inactive”.
